# Assay outcomes (PubChem BioAssay)
# The entries come from a sample that favours hits as a whole.
# EZH2 inh: inhibitors of human EZH2/PRC2 methyltransferase; 0.35% of 57,000 active; Q15910; PRC2 H3K27 methylation, DELFIA TRF, 1 h; inhibition, % at 12.5 µM;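 active means mean inhibition of replicates at least 50% and every single replicate also reaching 50%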;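 further: dimethyl H3K27 on biotinylated H3 21-44 peptide detected by antibody; plate controls were median neutral control wells for no effect and median positive control wells for full effect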
# Target sequence (Q15910 whole entry, looked up): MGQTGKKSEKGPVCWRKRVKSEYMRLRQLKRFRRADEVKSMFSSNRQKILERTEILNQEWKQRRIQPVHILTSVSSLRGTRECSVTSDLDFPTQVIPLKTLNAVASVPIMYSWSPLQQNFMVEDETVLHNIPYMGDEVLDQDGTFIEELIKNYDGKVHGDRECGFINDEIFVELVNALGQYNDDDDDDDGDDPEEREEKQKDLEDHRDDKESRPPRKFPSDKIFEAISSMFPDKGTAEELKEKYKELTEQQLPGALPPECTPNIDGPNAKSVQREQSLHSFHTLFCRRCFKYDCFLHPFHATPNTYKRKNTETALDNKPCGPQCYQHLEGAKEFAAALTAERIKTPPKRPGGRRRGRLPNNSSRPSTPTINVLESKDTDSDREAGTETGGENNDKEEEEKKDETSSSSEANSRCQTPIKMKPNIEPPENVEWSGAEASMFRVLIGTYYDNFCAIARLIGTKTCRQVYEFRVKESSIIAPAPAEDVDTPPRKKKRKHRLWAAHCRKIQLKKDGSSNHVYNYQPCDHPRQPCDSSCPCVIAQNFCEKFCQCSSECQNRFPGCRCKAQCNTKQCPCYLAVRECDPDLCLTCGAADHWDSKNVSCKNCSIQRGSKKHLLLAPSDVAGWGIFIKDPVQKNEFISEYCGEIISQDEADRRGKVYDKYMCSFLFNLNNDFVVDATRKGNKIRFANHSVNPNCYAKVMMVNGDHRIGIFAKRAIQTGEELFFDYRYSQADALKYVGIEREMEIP
# Numbers without * were called inactive.
SMILES,EZH2 inh
Cc1ccc2c(CC(=O)Nc3cccc([N+](=O)[O-])c3)coc2c1C,51*
Cc1ccc(S(=O)(=O)Nc2cccc3c2O[C@H](CN(C)C(=O)NC(C)C)[C@@H](C)CN([C@H](C)CO)C3=O)cc1,3
CCS(=O)(=O)N[C@@H]1C=C[C@H](CC(=O)NCc2ccc(Cl)cc2)O[C@H]1CO,-2
COc1cc(OC)c2c(c1O)OC(c1ccccc1)CC2=O (stereo not given),72*
O=C(N[C@@H]1CC[C@H](CC(=O)N2CCOCC2)O[C@H]1CO)c1ccc2c(c1)OCO2,3
C[C@H]1CN([C@@H](C)CO)S(=O)(=O)c2ccc(C3=CCCC3)cc2O[C@@H]1CN(C)C(=O)CC1CC1,9
Cc1nnc(SCC(=O)Nc2ccc([N+](=O)[O-])cc2)s1,5
CCCCCCN(CCCCCC)C(=O)Cc1c(-c2ccc(F)cc2)[nH]c2ccccc12,20
C[C@@H]1O[C@@H](O[C@@H]2CC[C@@]3(C)C(CC[C@]4(C)C3CC=C3[C@@H]5CC(C)(C)CC[C@]5(C(=O)O[C@@H]5O[C@H](CO)[C@@H](O)[C@H](O)[C@H]5O)CC[C@]34C)[C@]2(C)CO)[C@H](O)[C@H](O[C@@H]2OC[C@@H](O)[C@H](O)[C@H]2O)[C@H]1O (stereo not given in full),-5
O=C(CSc1n[nH]c(-c2ccc(Cl)cc2Cl)n1)Nc1cccc(C(F)(F)F)c1,29
COCC#Cc1ccc2c(c1)O[C@H](CN(C)C(=O)CC1CC1)[C@H](C)CN([C@H](C)CO)S2(=O)=O,-12
C[C@H]1CN([C@@H](C)CO)C(=O)c2cc(NC(=O)c3ccncc3)ccc2O[C@@H]1CN(C)Cc1ccc(C(=O)O)cc1,-2
CO[C@H]1CN(C)C(=O)c2cc(NS(C)(=O)=O)ccc2OC[C@@H](C)N(C(=O)C2CCC2)C[C@@H]1C,-1
C[C@H](CO)N1C[C@H](C)[C@@H](CN(C)C(=O)Nc2ccc(C(F)(F)F)cc2)Oc2ccc(NC(=O)C3CC3)cc2CC1=O,3
Cc1cc(=O)oc2cc(NC(=S)NCc3cccnc3)ccc12,-9
Oc1ccc([C@@H]2Oc3cc(O)cc(O)c3C[C@@H]2O)cc1,89*
COc1cc(Br)c(/C=N/NC(=O)CCCCCCC(=O)O)cc1OC,7
O=C(Nc1cccc2ccccc12)OCCn1ncc2ccccc2c1=O,-7
Cn1c(SCc2ccccc2C#N)nnc1-c1ccc(NC(=O)c2ccc(F)cc2)cc1,26
CN(C)C(=O)C[C@@H]1C[C@@H]2c3cc(NC(=O)Cc4ccncc4)ccc3O[C@@H]2[C@H](CO)O1,-4
COCc1cc(O)c(O)c(O)c1-c1c(COC)cc(O)c(O)c1O,88*
C[C@@H]1CN([C@H](C)CO)C(=O)c2cc(N(C)C)ccc2O[C@@H](C)CCCCO[C@H]1CN(C)Cc1ccc(C(=O)O)cc1,-7
Cc1ccc(C(=O)COc2cccc(NC(=O)c3ccc(Br)cc3)c2)cc1C,-3
COc1ccc(C(=O)Nc2ccc(CN3C(=O)[C@]4(O[C@H](CC(=O)N5Cc6ccccc6C[C@H]5CO)[C@@H]([Si](C)(C)c5ccc(OC)cc5)[C@@H]4C)c4ccccc43)cc2)cc1,-2
COc1ccc2c(=O)ccoc2c1,8
SMILES,EZH2 inh
COc1ccc(-c2cnc3c(c2)C(=O)N([C@H](C)CO)C[C@@H](C)[C@@H](CN(C)S(=O)(=O)c2ccc(OC)cc2)O3)cc1,-7
CC(C)(C)[S@@](=O)N1Cc2cc(C(=O)NCCN3CCCCC3)nc(-c3cccc(-c4ccc(C#N)cc4)c3)c2[C@H]1CCO,-19
CO[C@H]1CN(C)C(=O)c2ccc(NC(=O)c3ccc(F)cc3)cc2OC[C@H](C)N(C)C[C@H]1C,3
COCCNC(=O)C[C@@H]1C[C@H]2c3cc(NC(=O)Cc4ccncc4)ccc3O[C@H]2[C@@H](CO)O1,-7
O=C(CCc1ccc(O)cc1)c1c(O)c([C@@H]2O[C@H](CO)[C@@H](O)[C@H](O)[C@H]2O)c(O)c([C@@H]2O[C@H](CO)[C@@H](O)[C@H](O)[C@H]2O)c1O,11
COCC#Cc1cnc2c(c1)C(=O)N([C@@H](C)CO)C[C@H](C)[C@H](CN(C)S(=O)(=O)c1cn(C)cn1)O2,-12
COc1cc(-c2oc3cc(O)cc(O)c3c(=O)c2OC2OC(CO[C@@H]3O[C@@H](C)[C@H](O)[C@@H](O)[C@H]3O)C(O)C(O)C2O)ccc1O (stereo not given in full),23
O=C(NCC[C@H]1CC[C@H](NC(=O)c2cccnc2)[C@@H](CO)O1)Nc1ccc(F)cc1,2
O=C(O)CC(CCc1ccccc1)OC1OC(CO)C(O)C(O)C1O (stereo not given),98*
O=C1c2c(O)cc(O)cc2OC(c2ccc(O)cc2)C1C1C(=O)c2c(O)cc(O)cc2OC1c1ccc(O)cc1 (stereo not given),-7
Cc1nnsc1C(=O)Oc1ccc(-c2n[nH]nc2C#N)cc1,-14
COCCNC(=O)C[C@H]1C[C@@H]2c3cc(NC(=O)C4CCOCC4)ccc3O[C@@H]2[C@@H](CO)O1,11
C[C@@H]1CN([C@H](C)CO)C(=O)c2cc(C#CC3(O)CCCC3)cnc2O[C@@H]1CN(C)C(=O)Nc1ccc2c(c1)OCO2,-11
CS(=O)(=O)N(CC(=O)O)c1ccc(F)c(Cl)c1,-8
C=CCNC(=O)[C@H]1[C@@H]2C(=O)O[C@@H](c3ccccc3)[C@@H](c3ccccc3)N2[C@@H](c2ccccc2OCCO)[C@]12C(=O)Nc1ccc(C#Cc3ccc(OC)cc3)cc12,-19
O=C(CNS(=O)(=O)c1ccc(Cl)cc1)Nc1ccc(I)cc1,-8
O=C(OCc1nc2ccccc2s1)c1ccco1,-1
COc1ccc(NC(=O)CSc2nc3ccccc3c(=O)n2-c2ccc(C)cc2)cc1Cl,-12
COc1ccc(NC(=O)CSc2nnc(C)c(=O)[nH]2)cc1Cl,-13
C[C@H](CO)N1C[C@H](C)[C@@H](CN(C)Cc2ccncc2)Oc2ccc(NS(=O)(=O)c3ccc(F)cc3)cc2C1=O,12
C[C@@H]1CN([C@H](C)CO)C(=O)c2cccc(NC(=O)c3ccncc3)c2O[C@H]1CN(C)C(=O)Nc1ccc(F)cc1,-3
Cc1cc(-c2ccccc2)nc(SCC(=O)Nc2sc3c(c2C#N)CCCC3)n1,-2
O=C1C[C@@H](c2ccc(O)cc2)Oc2cc(O)c([C@@H]3O[C@H](CO)[C@@H](O)[C@H](O)[C@H]3O)c(O)c21,-34
C[C@@H](NC(=O)C[C@H]1C[C@H]2c3cc(NC(=O)NC4CCCC4)ccc3O[C@H]2[C@@H](CO)O1)c1ccccc1,-10
C=Cc1ccc(O[C@@H]2O[C@H](CO[C@@H]3O[C@@H](C)[C@H](O)[C@@H](O)[C@H]3O)[C@@H](O)[C@H](O)[C@H]2O)cc1,87*
SMILES,EZH2 inh
COc1ccc([Si](C)(C)[C@H]2[C@H](CCO)O[C@@]3(C(=O)N(Cc4ccccc4)c4ccc(N5CCC5=O)cc43)[C@@H]2C)cc1,32
C[C@H]1CN([C@@H](C)CO)S(=O)(=O)c2ccc(-c3ccc(C#N)cc3)cc2O[C@H]1CN(C)C(=O)C1CC1,-1
Cc1cc(C)n(-c2nc3cc(Cl)c(Cl)cc3n3c(C)nnc23)n1,-2
COc1ccc(NC(=O)N[C@H]2CC[C@@H](CC(=O)NC3CCCCC3)O[C@@H]2CO)cc1,-2
O=c1cc(O)cc(/C=C/c2ccc(O)c(O)c2)o1,87*
O=C(CSc1n[nH]c(-c2ccco2)n1)Nc1ccc(F)cc1,0
O=C(O)CCCCCCC(=O)N/N=C/c1ccc(N(c2ccccc2)c2ccccc2)cc1,63*
